Measured values reported in PubChem BioAssay AID602396 (The Scripps Research Institute Molecular Screening Center, 2012).
The campaign covered roughly 360,000 compounds. About 460 (0.13%) were called active.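 How the source made its calls: active means inhibition above the mean inhibition of all tested compounds plus 3 SD (cut at about 73% in these data); inactive means the rest.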 What follows is part of a selection rich in actives, with near analogues and random picks from the rest.

target: Nuclear receptor subfamily 5 group A member 2 (Homo sapiens) (UniProt O00482); test: reduction of NR5A2-driven StAR reporter activity – cell-based, luminescence, HEK293T, StAR-luciferase reporter, primary screen (AID 602396); settings: LRH-1 transfected, 24 h, at 3.6 µM, stronger effect = higher value;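 further: 0% = DMSO wells and 100% = reporter-only cells lacking LRH-1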
Sequence (O00482 whole entry, looked up): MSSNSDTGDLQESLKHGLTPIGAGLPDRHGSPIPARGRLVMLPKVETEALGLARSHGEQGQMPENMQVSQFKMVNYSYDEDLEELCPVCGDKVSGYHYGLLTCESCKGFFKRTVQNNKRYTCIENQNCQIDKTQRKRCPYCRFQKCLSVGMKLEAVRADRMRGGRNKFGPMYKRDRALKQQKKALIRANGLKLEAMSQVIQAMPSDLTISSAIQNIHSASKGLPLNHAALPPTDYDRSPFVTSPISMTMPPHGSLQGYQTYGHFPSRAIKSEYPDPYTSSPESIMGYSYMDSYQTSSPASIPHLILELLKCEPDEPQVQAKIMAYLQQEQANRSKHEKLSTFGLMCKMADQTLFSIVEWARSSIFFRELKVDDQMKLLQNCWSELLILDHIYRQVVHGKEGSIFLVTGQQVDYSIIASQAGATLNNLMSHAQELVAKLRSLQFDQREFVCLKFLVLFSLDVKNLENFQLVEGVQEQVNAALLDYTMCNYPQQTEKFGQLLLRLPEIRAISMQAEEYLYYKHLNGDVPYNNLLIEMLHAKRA

inhibition, inactive:
CC(=O)Nc1sc2c(c1C(c1cccc(F)c1)N1CCN(CCO)CC1)CCCC2 (stereo unspecified) 5.02%
CCNS(=O)(=O)c1ccc(CCC(=O)N2CCN(c3cc(Cl)ccc3C)CC2)cc1 -4.58%
CCOc1cc(C(=O)Nc2c(C)ccc3nsnc23)cc(OCC)c1OCC 5.78%
Cc1cc(C(=O)NNC(=O)CCC2CCCCC2)c(C)o1 2.29%
c1ccc(-c2nccc(-c3ccc(-n4cnc5ccccc54)cc3)n2)nc1 5.78%
CCOc1ccc(Br)cc1S(=O)(=O)Nc1cccc(S(=O)(=O)N(CC)CC)c1 -37.2%
O=C(c1cc2ccccc2o1)N1CCN(S(=O)(=O)c2ccc(Cl)s2)CC1 -4.99%
COc1ccccc1-c1oc2ccccc2c1C#CCCCCO -10.4%
COc1cc(OC)c2c(c1)OC(=O)CC2c1cc(OC)c(OC)c(OC)c1 (stereo unspecified) 2.48%
CCCCN(C=O)c1c(CC)nc2c(OCCC3CCCCC3)cccn12 -7.2%
COc1ccc(OC)c(NC(=O)c2ccc3c(c2)C(=O)N(c2ccc(OC(C)=O)cc2)C3=O)c1 15.1%
CCC(c1nnnn1-c1ccc2c(c1)OCCO2)N1CCN(c2ccc(C(F)(F)F)cn2)CC1 (stereo unspecified) -0.51%
CC1C=CCC2C(=O)N(c3cccc(C(=O)N4CCCCCC4)c3)C(=O)C12 (stereo unspecified) 6.85%
COC(=O)c1cccc(C(=O)N2CCC(CCC(=O)NCc3ccc(F)cc3)CC2)c1 11.6%
O=C(Nc1ccccc1N1CCOCC1)c1ccc(OCc2cscn2)cc1 3.78%
COc1ncnc2c1N=C1CC(C)(C)CC(N)=C1S2 22.7%
COCc1cc(C)n(CC(=O)NCC2CCCO2)c(=O)c1C#N (stereo unspecified) -7.89%
COCCNC(=O)C1CCN(S(=O)(=O)c2ccc3c(c2)OCCO3)CC1 8.61%
COc1ccc(OC)c(CCNC(=O)c2nn(C)c3c2CS(=O)(=O)c2ccccc2-3)c1 7.08%
CC(=O)NS(=O)(=O)c1ccc2c(c1)Cc1cc(S(=O)(=O)NC(C)=O)ccc1-2 9.84%
O=C(Nc1c2c(nn1-c1cccc(Cl)c1)CS(=O)(=O)C2)c1cccs1 17.8%
Cc1ccc(-n2c(=O)cc(N3CCN(Cc4ccccc4)CC3)[nH]c2=O)cc1 8.9%

inhibition, active:
Cc1ccsc1C(=O)OCC(=O)c1cc(C)n(CC2CCCO2)c1C (stereo unspecified) 80.7%
CC[C@H]1CN2CCc3cc(OC)c(OC)cc3[C@@H]2C[C@@H]1C[C@H]1NCCc2cc(OC)c(OC)cc21 103%
CCN1/C(=C\c2ccc3ccccc3[n+]2CC)Sc2cc(C)ccc21 93.7%
COc1cccc2c1C(=O)c1c(O)c3c(c(O)c1C2=O)CC(O)(C(C)=NNC(=O)c1ccc(Cl)c(Cl)c1)CC3OC1CC(N)C(O)C(C)O1 (stereo unspecified) 95.6%
